PubChem BioAssay
For some assays here: Measured potencies and affinities stand elsewhere. Active and inactive are the calls of the source. Unless noted, no rule for the calls is given here.

molecular target: Protein kinase 7 (PK7), Plasmodium falciparum 3D7 (PF3D7_0213400) (UniProt Q7YTF7); assay: inhibition of Plasmodium PK7 catalytic activity – biochemical, TCAMS antimalarial set, Kinase-Glo luminescence (AID 1159587); conditions: recombinant PfPK7, Kinase-Glo ATP depletion luminescence
Sequence (Q7YTF7 1-343): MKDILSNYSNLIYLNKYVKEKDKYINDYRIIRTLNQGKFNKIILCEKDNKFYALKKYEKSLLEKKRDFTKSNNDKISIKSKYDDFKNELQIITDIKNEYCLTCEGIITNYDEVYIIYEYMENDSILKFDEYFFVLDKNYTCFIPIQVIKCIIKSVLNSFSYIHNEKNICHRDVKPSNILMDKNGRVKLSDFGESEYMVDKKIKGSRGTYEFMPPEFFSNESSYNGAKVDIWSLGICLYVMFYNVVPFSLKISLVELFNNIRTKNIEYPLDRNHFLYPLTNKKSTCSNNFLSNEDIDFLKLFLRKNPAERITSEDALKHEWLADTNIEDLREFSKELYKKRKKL

outcome, inactive:
O=C(Nc1ccc(-c2nc3ccccc3[nH]2)cc1)c1ccc(-c2cccc([N+](=O)[O-])c2)o1
Cc1cc(Nc2ccc(C(C)(C)C)cc2)c2[nH]ncc2n1
O=S(=O)(NCCN1CCCC1)c1ccc(-c2ccc(CNCc3ccsc3)cc2)cc1
CCCCN(CCCC)Cc1cc2ccccc2cc1O
Cc1cccc2[nH]c(-c3ccc(-c4cccc(NC(=O)C(C)CN5CCN(C)CC5)c4)cc3)nc12 (stereo not given)
COc1ccc2nccc(NN=Cc3ccc(F)cc3)c2c1
CN1C(C)(C)CC(NC(=O)c2ccc(-c3nc4cc(Cl)c(Cl)cc4[nH]3)cc2)CC1(C)C
COc1ccc(CNCCCCCNCc2ccc(Cl)c(Cl)c2)cc1Cl
COc1c(C2CCN(CCCCNC(=O)c3cc(-c4ccc(Cl)cc4)sc3C)CC2)ccc2c1CCCC2
COc1cc2c(c(OC)c1[N+](=O)[O-])C=CC1(O2)N(C)c2ccc([N+](=O)[O-])cc2C1(C)C (stereo not given)
COc1ccc2nc(C)cc(NN=Cc3ccccc3F)c2c1
Cc1noc(C)c1-c1ccc2c(Nc3ccc([N+](=O)[O-])cc3)c(C(N)=O)cnc2c1
CCOC(=O)c1ccc(NC(=O)Nc2cccc(-c3ccc(-c4nc5c(C)cccc5[nH]4)s3)c2)cc1
Cc1ccc(NS(=O)(=O)c2cccs2)cc1-c1cccc(C(=O)Nc2ccc(F)cc2)c1
Clc1ccc(Nc2nc(NCc3ccccc3)nc(N/N=C/c3ccccn3)n2)cc1
O=C1CCCN1CCCNCc1ccc(-c2ccc(-c3nc4ccc(F)cc4[nH]3)cc2)cc1
O=C(Nc1cccc(CN2CCCN(Cc3ccccc3)CC2)c1)c1ccc(-c2ccccc2)cc1
O=[N+]([O-])c1cccc(CNCC2CCN(CCc3ccccc3)CC2)c1
O=C(NC1CC1)c1ccc(N2CCC(Cc3ccccc3)CC2)c([N+](=O)[O-])c1
O=C(CCNc1ccnc(NCC2CCCCC2)n1)Nc1ccccc1
c1ccc(CNCc2cccc(-c3cccc(-c4nc5ccccc5[nH]4)c3)c2)cc1
C[C@]12CC3CC(Nc4nc(N5CCOCC5)nc5ccccc45)(C1)C[C@@](C)(C3)C2
COc1cc2nc(N(C)Cc3cccc(I)c3)nc(N)c2cc1OC
c1ccc2c(c1)ncn2-c1ccnc(Nc2ccncc2)n1
FC(F)(F)c1ccc(CNC2CCN(CC3CCCCC3)CC2)cc1
Cc1cc(NCC(c2ccccc2)c2ccccc2)nc(NCc2ccc(C(F)(F)F)cc2)n1
COc1ccc(NC(=O)C2c3ccccc3C(=O)N(C3CCCC3)C2c2cccs2)cc1 (stereo not given)
COc1cc(C(=O)N2CCN(C(C)C)CC2)ccc1CN(C)CCCCN1CCN(c2cccc(Cl)c2Cl)CC1
CC1(C)N=C(N)N=C(N)N1OCc1cccc(Cl)c1Cl
O=C(NC1CC1)c1ccc(N2CCCCN2CCc2ccccc2)c(C(F)(F)F)c1
O=C(NCCCCN1CCC(c2ccc3ccccc3c2O)CC1)c1ccc(NC(=O)c2ccc(Cl)cc2)cc1
CN(C)CCOc1ccc2c(c1)OC(C)(C)C=C2c1cccc2ccccc12
Oc1cccc2c1CC(NCc1ccccc1)CC2 (stereo not given)
C=CCc1cccc(C)c1OCCCON1C(N)=NC(N)=NC1(C)C
COc1cccc2c(NCc3ccccc3)nc(NCCCN3CCCCC3C)nc12 (stereo not given)
O=C(Nc1cccc(-c2csc(-c3nc4ccccc4[nH]3)c2)c1)c1ccncc1
CCCc1cc(Cc2cnc(N)nc2N)cc(OCCCCCC(=O)O)c1OC
CCOc1cc(C=NNc2nc3ccccc3[nH]2)ccc1OCc1ccc([N+](=O)[O-])cc1
Cc1nnc(-c2ccc3ccccc3c2)c2cn(-c3cccc([N+](=O)[O-])c3)nc12
CC(C)(C)c1ccc(CN2CCC(CNC(=O)c3cc(-c4ccccc4C(F)(F)F)cs3)C2)cc1 (stereo not given)

molecular target: Calcium-dependent protein kinase 4 (Plasmodium falciparum (isolate 3D7)) (UniProt Q8IBS5); assay: PfCDPK4 kinase inhibitors, biochemical, TCAMS library (AID 1159588; cut-off not given, nearly all actives have IC50 up to about 0.91 µM); conditions: recombinant PfCDPK4, Kinase-Glo ATP depletion luminescence
Sequence (Q8IBS5 whole entry, looked up): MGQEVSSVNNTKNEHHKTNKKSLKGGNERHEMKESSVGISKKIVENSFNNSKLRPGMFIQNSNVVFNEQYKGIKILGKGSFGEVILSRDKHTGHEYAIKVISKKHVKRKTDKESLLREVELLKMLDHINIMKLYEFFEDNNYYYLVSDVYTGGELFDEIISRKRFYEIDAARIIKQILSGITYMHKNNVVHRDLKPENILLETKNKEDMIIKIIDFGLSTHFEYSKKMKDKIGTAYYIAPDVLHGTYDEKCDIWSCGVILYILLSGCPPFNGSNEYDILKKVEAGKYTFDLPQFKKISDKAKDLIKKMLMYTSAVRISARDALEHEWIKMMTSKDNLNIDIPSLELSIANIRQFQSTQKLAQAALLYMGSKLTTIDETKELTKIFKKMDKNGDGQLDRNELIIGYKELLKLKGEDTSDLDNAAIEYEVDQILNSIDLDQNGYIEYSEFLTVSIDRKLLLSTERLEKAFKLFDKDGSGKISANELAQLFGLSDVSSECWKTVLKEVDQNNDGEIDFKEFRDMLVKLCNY

outcome, inactive:
O=C(Nc1ccc(-c2nc3ccccc3[nH]2)cc1)c1ccc(-c2cccc([N+](=O)[O-])c2)o1
Cc1cc(Nc2ccc(C(C)(C)C)cc2)c2[nH]ncc2n1
O=S(=O)(NCCN1CCCC1)c1ccc(-c2ccc(CNCc3ccsc3)cc2)cc1
CCCCN(CCCC)Cc1cc2ccccc2cc1O
Cc1cccc2[nH]c(-c3ccc(-c4cccc(NC(=O)C(C)CN5CCN(C)CC5)c4)cc3)nc12 (stereo not given)
COc1ccc2nccc(NN=Cc3ccc(F)cc3)c2c1
CN1C(C)(C)CC(NC(=O)c2ccc(-c3nc4cc(Cl)c(Cl)cc4[nH]3)cc2)CC1(C)C
COc1ccc(CNCCCCCNCc2ccc(Cl)c(Cl)c2)cc1Cl
COc1c(C2CCN(CCCCNC(=O)c3cc(-c4ccc(Cl)cc4)sc3C)CC2)ccc2c1CCCC2
COc1cc2c(c(OC)c1[N+](=O)[O-])C=CC1(O2)N(C)c2ccc([N+](=O)[O-])cc2C1(C)C (stereo not given)
COc1ccc2nc(C)cc(NN=Cc3ccccc3F)c2c1
Cc1noc(C)c1-c1ccc2c(Nc3ccc([N+](=O)[O-])cc3)c(C(N)=O)cnc2c1
CCOC(=O)c1ccc(NC(=O)Nc2cccc(-c3ccc(-c4nc5c(C)cccc5[nH]4)s3)c2)cc1
Cc1ccc(NS(=O)(=O)c2cccs2)cc1-c1cccc(C(=O)Nc2ccc(F)cc2)c1
Clc1ccc(Nc2nc(NCc3ccccc3)nc(N/N=C/c3ccccn3)n2)cc1
O=C1CCCN1CCCNCc1ccc(-c2ccc(-c3nc4ccc(F)cc4[nH]3)cc2)cc1
O=C(Nc1cccc(CN2CCCN(Cc3ccccc3)CC2)c1)c1ccc(-c2ccccc2)cc1
O=[N+]([O-])c1cccc(CNCC2CCN(CCc3ccccc3)CC2)c1
O=C(NC1CC1)c1ccc(N2CCC(Cc3ccccc3)CC2)c([N+](=O)[O-])c1
O=C(CCNc1ccnc(NCC2CCCCC2)n1)Nc1ccccc1
c1ccc(CNCc2cccc(-c3cccc(-c4nc5ccccc5[nH]4)c3)c2)cc1
C[C@]12CC3CC(Nc4nc(N5CCOCC5)nc5ccccc45)(C1)C[C@@](C)(C3)C2
COc1cc2nc(N(C)Cc3cccc(I)c3)nc(N)c2cc1OC
c1ccc2c(c1)ncn2-c1ccnc(Nc2ccncc2)n1
FC(F)(F)c1ccc(CNC2CCN(CC3CCCCC3)CC2)cc1
Cc1cc(NCC(c2ccccc2)c2ccccc2)nc(NCc2ccc(C(F)(F)F)cc2)n1
COc1ccc(NC(=O)C2c3ccccc3C(=O)N(C3CCCC3)C2c2cccs2)cc1 (stereo not given)
COc1cc(C(=O)N2CCN(C(C)C)CC2)ccc1CN(C)CCCCN1CCN(c2cccc(Cl)c2Cl)CC1
CC1(C)N=C(N)N=C(N)N1OCc1cccc(Cl)c1Cl
O=C(NC1CC1)c1ccc(N2CCCCN2CCc2ccccc2)c(C(F)(F)F)c1
O=C(NCCCCN1CCC(c2ccc3ccccc3c2O)CC1)c1ccc(NC(=O)c2ccc(Cl)cc2)cc1
CN(C)CCOc1ccc2c(c1)OC(C)(C)C=C2c1cccc2ccccc12
Oc1cccc2c1CC(NCc1ccccc1)CC2 (stereo not given)
C=CCc1cccc(C)c1OCCCON1C(N)=NC(N)=NC1(C)C
COc1cccc2c(NCc3ccccc3)nc(NCCCN3CCCCC3C)nc12 (stereo not given)
O=C(Nc1cccc(-c2csc(-c3nc4ccccc4[nH]3)c2)c1)c1ccncc1
CCCc1cc(Cc2cnc(N)nc2N)cc(OCCCCCC(=O)O)c1OC
CCOc1cc(C=NNc2nc3ccccc3[nH]2)ccc1OCc1ccc([N+](=O)[O-])cc1
Cc1nnc(-c2ccc3ccccc3c2)c2cn(-c3cccc([N+](=O)[O-])c3)nc12
CC(C)(C)c1ccc(CN2CCC(CNC(=O)c3cc(-c4ccccc4C(F)(F)F)cs3)C2)cc1 (stereo not given)
